# Source: the supplement of paper PMC6555819
# Columns and labels:
# Assay in all cases: PBM binding z-score (relative to random genomic background probes); higher = stronger binding; sequences stand for … in GC…GCGATTGACAGCGTAGAATGAAGG
# [1] = tested on: FXR:RXRa (NR concentration 270 nM, RXRa partner concentration 90 nM)
# Outline: (§1)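 Each nuclear receptor dimer, without ligand, was incubated for 1 h on custom Agilent 4×180K protein-binding microarrays. Binding was detected with antibodies against each partner (one per run), and scanned fluorescence was regression-normalized. The binding z-scores are referenced to random human genomic background probes.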
# [2] = tested on: LXRa:RXRa (NR concentration 270 nM, RXRa partner concentration 90 nM)
# Outline: as §1
# [3] = tested on: LXRa homodimer (NR concentration 270 nM)
# Outline: as §1
# [4] = tested on: LXRb:RXRa (NR concentration 270 nM, RXRa partner concentration 90 nM)
# Outline: as §1
# [5] = tested on: LXRb homodimer (NR concentration 270 nM)
# Outline: as §1
# [6] = tested on: PPARa:RXRa (NR concentration 270 nM, RXRa partner concentration 90 nM)
# Outline: as §1
# [7] = tested on: PPARg:RXRa (NR concentration 180 nM, RXRa partner concentration 90 nM)
# Outline: as §1
# [8] = tested on: PPARg:RXRa 270nM:90nM, anti-RXR (NR concentration 270 nM, RXRa partner concentration 90 nM)
# Outline: as §1
# [9] = tested on: PPARg:RXRa 30nM:10nM, anti-RXR (NR concentration 30 nM, RXRa partner concentration 10 nM)
# Outline: as §1
# [10] = tested on: PPARg:RXRa 90nM:30nM, anti-RXR (NR concentration 90 nM, RXRa partner concentration 30 nM)
# Outline: as §1
Sequence,PBM binding z-score [1],PBM binding z-score [2],PBM binding z-score [3],PBM binding z-score [4],PBM binding z-score [5],PBM binding z-score [6],PBM binding z-score [7],PBM binding z-score [8],PBM binding z-score [9],PBM binding z-score [10]
TCATATAGGTAAATGCTAGGTGTAAGTCCGATCT,0.454,0.941,0.2,0.659,-0.0969,1.05,0.749,2.17,3.9,2.97
GCAGACAGGTGAAACGCAGGTCACTCAGGGTGGC,1.55,2.05,0.579,1.27,-0.88,2.57,0.931,1.01,-0.357,0.0435
GCAGACAGGTGAAACGCATGTAACTCAGGGTGGC,-0.379,-0.173,-0.544,-0.265,-1.29,0.825,0.841,-0.0772,-0.653,-0.344
ATCTCTAGGTAACCAAGTTCAGTGAGTGCCGAAC,0.417,0.863,0.949,0.855,0.746,1.04,0.34,0.67,-0.0594,0.338
CCGGCTAGGTCAATGGTCAGCTAAAGCAGCTCGC,3.18,1.98,-0.137,1.48,-0.304,2.91,3.63,4.32,1.63,4.03
AGAACGAGGGCAATGCGTTGATAGCACGGGTGGC,0.0853,0.264,-0.517,-0.19,-0.678,1.3,1.36,0.671,-0.109,0.215
TCCGCTAGGTCAGTTGGTCAGCTAACGAGCTGCC,1.2,0.833,-0.36,0.472,-0.0467,1.57,0.233,1.55,1.2,1.49
TCTCGGAGGACACGAATGGTCAGAGCTCGACATC,0.104,0.0169,-0.468,-0.483,-0.915,-0.144,0.236,0.78,2.1,1.28
ACTAGCAGGCCAAGTTCGGGTCACTCAAACAAAG,1.11,1.28,0.378,1.79,-0.339,2.45,0.431,0.794,-0.79,0.197
CCGACTGGGGCATAAGGTTACCGTAAGCCAGCCC,0.834,0.933,-0.596,0.83,-1.46,2.03,2.33,3.5,1.26,3.13
ATATGTAGGTTATCGGGTCATGCAGTTTGCGCAT,2.87,3.08,1.26,2.54,0.785,4.99,7.53,6.31,4.45,6.01
ACAGACAGGTGAGTGAAGGTAACTCAGCTGGACG,0.377,0.0321,-0.247,-0.255,-0.625,0.294,0.762,0.0476,-0.138,-0.304
ATCTCTAGGTAAAGATAGTTCAATGAATGCAAAT,0.446,4.83,1.09,1.44,0.777,1.15,1.03,0.735,0.381,0.638
GCTAGCAGGCCGTTTGGGTCACTCAATGACGGGC,0.0511,-0.392,-0.828,-0.0413,-1.11,0.602,-0.107,-0.514,-0.56,-0.437
CCGACTGGGGCATAAGGTTACCATCAGCCAGCCC,0.308,1.43,-0.15,0.516,-1.51,1.9,2.3,2.99,1.18,2.32
GCTCACGGGTCAAAGGTTATAGCATGAATAGAAT,7.17,5.69,0.496,5.67,0.379,6.85,9.36,8.27,6.88,8.29
CATACAGGGTCAGCTAGTCCAGAGTAGGGACGGC,4.47,2.76,-0.017,2.18,0.191,4.2,3.22,2.78,0.664,2.06
CCTATTAGTTGACCATAAGGGCATCCGAAGCTCG,0.924,0.501,0.549,0.384,0.423,0.26,0.493,0.533,-0.0651,0.145
TTACCAAGGTGAATGGTCGTTGATGCACGCCTTG,0.766,0.485,-0.417,0.403,-0.853,1.35,1.32,2.39,1.14,2.06
TGTATGAGGTTATAAGATCAGGGAACGTTGCAAA,1.68,1.72,0.117,1.22,0.92,2.51,1.04,1.47,0.966,1.2
AATACAGGGGCATCGTAGGCCAGAGTACGCACAG,0.565,0.874,0.0851,1.04,0.436,1.06,1.13,0.622,0.174,0.275
TGTCAAAGTTCAAAGGGAACGTAAGTATCCACAC,7.11,6.18,3.96,4.16,1.68,5.06,8.1,7.17,5.31,7.11

Sequence,PBM binding z-score [1],PBM binding z-score [2],PBM binding z-score [3],PBM binding z-score [4],PBM binding z-score [5],PBM binding z-score [6],PBM binding z-score [7],PBM binding z-score [8],PBM binding z-score [9],PBM binding z-score [10]
CCTACTGGGCCATCAGGTCATTGGTATCAACGTT,1.47,1.25,1.08,1.78,-0.424,2.91,2.98,3.68,1.17,2.79
TCTGCTAGGTCAGTTGTTCAGCTAACGAGCTGCC,0.697,0.0799,-0.424,0.213,0.398,1,-0.335,1.24,1.28,1.21
GCTCGGAGGACCAGGTCAGAGCTTTGTCCGTAGA,0.0133,-0.0636,-0.562,-0.241,-1.47,0.776,-0.725,-0.204,-1.11,-0.616
CCTACTGGGCCACGAGAGGTCATTGATTCAGTGA,3.4,4.47,4.55,3.57,0.302,4.09,4.45,4.16,1.68,3.1
ATATATAGGTTAAGGGTCATTCAGGTTGGTTCGC,5.73,5.29,4.07,4.88,1.86,6.8,11.9,9.9,10.7,11.7
TGTCTAAGTTCAAAGGTAACGTAAGTATCCACAC,4.9,5.21,1.95,3.38,1.12,4.85,4.52,5.15,2.77,4.68
AGAGTGAGGTTATTAAGATCAGGGAATTGCGGTC,1.77,1.58,0.813,1.94,0.987,2.46,0.616,1.31,0.245,1.12
TCTTGTAGATCAAAGGTTAAGGAAGCCGAAGCCT,1.76,1.94,0.12,1.9,-0.272,4.8,7.91,7.99,7.63,8.41
CAAACTAGGTCTAGAGGTCAAAGTCCGCTTCCCG,4.99,5.78,5.83,4.86,1.55,5.14,5.12,5.9,4.3,5.99
TCTAGTTGGTCAGGGAGGTCACACACGACGGGTA,3.15,3.3,2.44,3.24,1.66,3.72,2.28,3.13,3.27,3.23
CCGACTGGGGCATATGGTTACCATAAGCCAGCCC,-0.611,-0.598,-0.857,-0.657,-1.1,0.208,1.47,1.94,0.491,1.32
ACAGATAGGTGAGTGAAGGTAACTCAGCTGGACG,0.482,0.0886,-0.209,-0.39,-0.76,0.462,0.821,0.426,-0.17,0.325
ATCTCTAGGTAAAGATAGTCCAGTGAATGCAAAT,0.226,0.368,-0.00685,-0.0224,0.398,-0.051,0.458,0.219,0.157,0.0539
CCGACTTGGGCATAAGGTTACCATAAGCCAGCCC,0.141,1.54,-0.195,0.516,-1.29,0.631,0.738,0.712,-0.372,0.427
CGAACTAGGTCAAGGACAGTGGATCTCCGCACGC,3.06,1.85,-0.0741,1.23,-0.565,4.31,6.9,6.1,3.35,5.72
GCTATTAGTTGAAAGGGCAGCCGAATGATTCTCG,0.117,0.132,-0.239,0.0989,-0.467,1.69,1.92,3.53,1.46,3.05
CGTCCAAGGTCAGAGGAGGTCAGTGAAGACAGAT,6.02,5.57,2.4,4.09,-0.0595,4.82,3.53,3.88,0.854,2.48
TCTTGTAGATCAATAGAGGTGAAGAAAGTGCGCT,1.02,0.833,-0.122,0.533,-0.232,1.5,0.0312,1.72,2.84,2.21
GCTAGTTGGTCAGAAAAAGGTCACACACCGGTCG,2.95,3.7,3.13,3.75,0.434,4.21,1.74,3.02,0.669,2.14
GATACAGGGTCAAGGACAGAGTACGCGTATTGAT,6.59,4.45,0.185,4,0.413,5.54,5.7,5.61,2.93,4.51
CAAACTAGGTCAAGGTCAATGTCGGTTTGTGCCA,6.03,5,3.19,4.14,1.08,5.94,9.35,7.99,6.08,8.16
GCTAGTTGGTCAGTAACAGGTCACACACCGGTCG,0.984,1.45,1.48,1.39,-0.167,2.06,0.82,1.12,-0.211,0.627
